Experiments:
[1] = molecular target: Calcium/calmodulin-dependent protein kinase type II subunit alpha (Homo sapiens) (UniProt Q9UQM7); conditions: at 1 µM;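 further: reported value is a mean percent inhibition of CAMK2A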
[2] = molecular target: Calcium/calmodulin-dependent protein kinase type II subunit delta (Homo sapiens) (UniProt Q13557); conditions: at 0.1 µM
[3] = molecular target: Calcium/calmodulin-dependent protein kinase type II subunit delta (Homo sapiens) (UniProt Q13557); conditions: at 1 µM
[4] = molecular target: T1, Calcium/calmodulin-dependent protein kinase type IV (Homo sapiens) (UniProt Q16566); conditions: at 0.1 µM
T1 sequence (whole entry): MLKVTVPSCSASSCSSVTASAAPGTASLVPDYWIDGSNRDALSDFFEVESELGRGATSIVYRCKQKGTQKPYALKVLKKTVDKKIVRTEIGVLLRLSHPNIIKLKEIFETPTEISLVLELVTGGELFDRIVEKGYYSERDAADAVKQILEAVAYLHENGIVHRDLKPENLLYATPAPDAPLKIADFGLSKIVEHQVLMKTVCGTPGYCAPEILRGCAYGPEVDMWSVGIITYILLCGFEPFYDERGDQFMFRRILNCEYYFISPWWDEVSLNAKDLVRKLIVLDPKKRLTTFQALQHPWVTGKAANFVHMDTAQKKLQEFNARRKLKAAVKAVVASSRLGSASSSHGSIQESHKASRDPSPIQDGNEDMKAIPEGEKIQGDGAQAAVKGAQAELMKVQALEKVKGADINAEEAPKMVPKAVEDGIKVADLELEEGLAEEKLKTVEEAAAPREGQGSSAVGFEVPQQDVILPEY

[5] = molecular target: T1, Calcium/calmodulin-dependent protein kinase type IV (Homo sapiens); conditions: at 1 µM
[6] = molecular target: T2, Serine/threonine-protein kinase Chk1 (Homo sapiens) (UniProt O14757); conditions: at 0.1 µM
T2 sequence (whole entry): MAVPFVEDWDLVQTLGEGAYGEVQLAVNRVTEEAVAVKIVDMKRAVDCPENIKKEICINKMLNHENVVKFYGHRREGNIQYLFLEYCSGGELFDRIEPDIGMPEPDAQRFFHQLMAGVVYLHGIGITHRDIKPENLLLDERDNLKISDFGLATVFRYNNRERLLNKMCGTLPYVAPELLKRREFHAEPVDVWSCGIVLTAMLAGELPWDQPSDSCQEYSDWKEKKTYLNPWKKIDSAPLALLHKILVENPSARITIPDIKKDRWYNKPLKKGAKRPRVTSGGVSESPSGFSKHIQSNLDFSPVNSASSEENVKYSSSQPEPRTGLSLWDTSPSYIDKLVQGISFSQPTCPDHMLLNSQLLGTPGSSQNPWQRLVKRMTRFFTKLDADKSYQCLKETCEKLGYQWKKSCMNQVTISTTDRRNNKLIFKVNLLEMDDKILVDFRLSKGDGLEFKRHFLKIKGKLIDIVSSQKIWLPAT

[7] = molecular target: T2, Serine/threonine-protein kinase Chk1 (Homo sapiens); conditions: at 1 µM
[8] = molecular target: Serine/threonine-protein kinase Chk2 (Homo sapiens) (UniProt O96017); conditions: at 0.1 µM
[9] = molecular target: Serine/threonine-protein kinase Chk2 (Homo sapiens) (UniProt O96017); conditions: at 1 µM
[10] = molecular target: Death-associated protein kinase 1 (Homo sapiens) (UniProt P53355); conditions: at 0.1 µM
[11] = molecular target: Death-associated protein kinase 1 (Homo sapiens) (UniProt P53355); conditions: at 1 µM
[12] = molecular target: T3, Serine/threonine-protein kinase DCLK2 (Homo sapiens) (UniProt Q8N568); conditions: at 0.1 µM
T3 sequence (whole entry): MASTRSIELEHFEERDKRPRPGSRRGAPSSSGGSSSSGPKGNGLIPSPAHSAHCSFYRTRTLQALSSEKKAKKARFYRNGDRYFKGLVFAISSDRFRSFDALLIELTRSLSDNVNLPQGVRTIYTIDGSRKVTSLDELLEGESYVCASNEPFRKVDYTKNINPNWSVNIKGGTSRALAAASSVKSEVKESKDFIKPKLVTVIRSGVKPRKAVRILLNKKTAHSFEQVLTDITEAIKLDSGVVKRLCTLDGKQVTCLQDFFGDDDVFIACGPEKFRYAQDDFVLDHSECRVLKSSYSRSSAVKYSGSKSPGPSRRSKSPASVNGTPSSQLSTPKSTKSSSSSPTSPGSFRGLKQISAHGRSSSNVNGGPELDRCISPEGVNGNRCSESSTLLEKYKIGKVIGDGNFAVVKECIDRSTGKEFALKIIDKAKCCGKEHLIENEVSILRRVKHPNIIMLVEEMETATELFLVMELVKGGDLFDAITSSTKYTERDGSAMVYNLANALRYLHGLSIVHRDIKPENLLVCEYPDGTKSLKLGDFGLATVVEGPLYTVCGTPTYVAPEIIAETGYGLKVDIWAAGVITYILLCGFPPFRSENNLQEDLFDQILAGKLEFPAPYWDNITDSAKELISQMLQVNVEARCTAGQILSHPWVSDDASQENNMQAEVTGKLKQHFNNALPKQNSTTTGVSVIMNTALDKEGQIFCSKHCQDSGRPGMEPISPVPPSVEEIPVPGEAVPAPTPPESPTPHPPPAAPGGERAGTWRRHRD

[13] = molecular target: T3, Serine/threonine-protein kinase DCLK2 (Homo sapiens); conditions: at 1 µM
[14] = molecular target: MAP kinase-activated protein kinase 2 (Homo sapiens) (UniProt P49137); conditions: at 0.1 µM
[15] = molecular target: MAP kinase-activated protein kinase 2 (Homo sapiens) (UniProt P49137); conditions: at 1 µM
[16] = molecular target: MAP kinase-activated protein kinase 3 (Homo sapiens) (UniProt Q16644); conditions: at 0.1 µM
[17] = molecular target: MAP kinase-activated protein kinase 3 (Homo sapiens) (UniProt Q16644); conditions: at 1 µM
[18] = molecular target: Serine/threonine-protein kinase MARK1 (Homo sapiens) (UniProt Q9P0L2); conditions: at 0.1 µM
[19] = molecular target: Serine/threonine-protein kinase MARK1 (Homo sapiens) (UniProt Q9P0L2); conditions: at 1 µM
[20] = molecular target: MAP/microtubule affinity-regulating kinase 3 (Homo sapiens) (UniProt P27448); conditions: at 0.1 µM;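 further: mean percent inhibition of MARK3 kinase activity, measured within the GSK PKIS screening panel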
MAP/microtubule affinity-regulating kinase 3 (Homo sapiens), sequence (P27448 whole entry, looked up): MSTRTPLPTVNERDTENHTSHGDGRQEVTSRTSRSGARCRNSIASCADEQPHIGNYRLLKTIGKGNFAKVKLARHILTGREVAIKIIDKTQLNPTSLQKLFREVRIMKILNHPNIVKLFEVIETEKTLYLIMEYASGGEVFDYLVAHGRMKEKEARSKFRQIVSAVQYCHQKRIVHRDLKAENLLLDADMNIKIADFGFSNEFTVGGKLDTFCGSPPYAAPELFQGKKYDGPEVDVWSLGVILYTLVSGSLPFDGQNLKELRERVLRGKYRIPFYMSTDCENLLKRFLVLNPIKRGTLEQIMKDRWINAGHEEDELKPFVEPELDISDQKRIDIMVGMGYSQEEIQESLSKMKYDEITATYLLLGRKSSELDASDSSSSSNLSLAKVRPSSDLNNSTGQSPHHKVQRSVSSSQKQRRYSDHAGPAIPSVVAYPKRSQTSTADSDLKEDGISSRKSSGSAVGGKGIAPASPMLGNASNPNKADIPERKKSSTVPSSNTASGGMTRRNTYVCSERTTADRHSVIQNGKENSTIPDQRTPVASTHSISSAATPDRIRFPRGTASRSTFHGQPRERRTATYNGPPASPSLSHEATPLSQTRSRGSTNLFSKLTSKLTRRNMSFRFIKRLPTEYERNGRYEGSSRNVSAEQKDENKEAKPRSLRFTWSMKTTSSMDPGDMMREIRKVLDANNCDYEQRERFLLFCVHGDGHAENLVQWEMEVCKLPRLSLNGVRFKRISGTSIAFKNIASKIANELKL

Death-associated protein kinase 1 (Homo sapiens), sequence (P53355 whole entry, looked up): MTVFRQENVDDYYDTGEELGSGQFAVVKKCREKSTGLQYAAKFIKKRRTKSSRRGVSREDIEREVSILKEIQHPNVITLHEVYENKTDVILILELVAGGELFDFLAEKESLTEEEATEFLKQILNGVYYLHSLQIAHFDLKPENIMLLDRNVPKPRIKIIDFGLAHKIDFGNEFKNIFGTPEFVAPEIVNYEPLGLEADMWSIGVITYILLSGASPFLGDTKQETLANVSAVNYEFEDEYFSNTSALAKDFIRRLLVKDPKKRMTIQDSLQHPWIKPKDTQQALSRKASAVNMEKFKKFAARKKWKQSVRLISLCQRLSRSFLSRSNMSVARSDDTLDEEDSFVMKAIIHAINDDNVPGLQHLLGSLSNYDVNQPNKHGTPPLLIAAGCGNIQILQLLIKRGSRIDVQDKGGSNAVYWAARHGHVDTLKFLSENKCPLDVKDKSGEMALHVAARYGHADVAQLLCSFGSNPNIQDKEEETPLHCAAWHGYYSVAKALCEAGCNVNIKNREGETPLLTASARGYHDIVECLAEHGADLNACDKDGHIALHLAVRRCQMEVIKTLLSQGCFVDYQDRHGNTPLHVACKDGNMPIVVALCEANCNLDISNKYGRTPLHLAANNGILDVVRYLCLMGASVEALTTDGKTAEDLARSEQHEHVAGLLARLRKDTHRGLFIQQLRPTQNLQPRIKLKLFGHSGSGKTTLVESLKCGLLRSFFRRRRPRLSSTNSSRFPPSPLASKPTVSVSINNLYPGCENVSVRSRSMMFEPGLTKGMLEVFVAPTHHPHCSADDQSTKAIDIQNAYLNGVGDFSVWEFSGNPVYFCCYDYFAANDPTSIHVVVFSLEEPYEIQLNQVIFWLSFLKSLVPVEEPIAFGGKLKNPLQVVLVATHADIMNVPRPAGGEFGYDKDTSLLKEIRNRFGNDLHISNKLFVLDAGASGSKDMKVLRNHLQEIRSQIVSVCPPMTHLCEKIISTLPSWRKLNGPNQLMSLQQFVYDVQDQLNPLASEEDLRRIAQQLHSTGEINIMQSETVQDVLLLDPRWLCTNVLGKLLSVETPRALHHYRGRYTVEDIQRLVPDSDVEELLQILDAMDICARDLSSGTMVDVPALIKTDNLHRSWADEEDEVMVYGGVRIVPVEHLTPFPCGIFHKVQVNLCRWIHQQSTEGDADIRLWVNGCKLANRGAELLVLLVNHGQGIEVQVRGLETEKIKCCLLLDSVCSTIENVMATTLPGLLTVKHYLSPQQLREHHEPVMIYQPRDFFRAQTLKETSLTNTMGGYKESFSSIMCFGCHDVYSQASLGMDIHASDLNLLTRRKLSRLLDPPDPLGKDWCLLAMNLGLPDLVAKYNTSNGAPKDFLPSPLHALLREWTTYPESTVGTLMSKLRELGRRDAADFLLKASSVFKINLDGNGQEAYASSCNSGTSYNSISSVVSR
Calcium/calmodulin-dependent protein kinase type II subunit alpha (Homo sapiens), sequence (Q9UQM7 whole entry): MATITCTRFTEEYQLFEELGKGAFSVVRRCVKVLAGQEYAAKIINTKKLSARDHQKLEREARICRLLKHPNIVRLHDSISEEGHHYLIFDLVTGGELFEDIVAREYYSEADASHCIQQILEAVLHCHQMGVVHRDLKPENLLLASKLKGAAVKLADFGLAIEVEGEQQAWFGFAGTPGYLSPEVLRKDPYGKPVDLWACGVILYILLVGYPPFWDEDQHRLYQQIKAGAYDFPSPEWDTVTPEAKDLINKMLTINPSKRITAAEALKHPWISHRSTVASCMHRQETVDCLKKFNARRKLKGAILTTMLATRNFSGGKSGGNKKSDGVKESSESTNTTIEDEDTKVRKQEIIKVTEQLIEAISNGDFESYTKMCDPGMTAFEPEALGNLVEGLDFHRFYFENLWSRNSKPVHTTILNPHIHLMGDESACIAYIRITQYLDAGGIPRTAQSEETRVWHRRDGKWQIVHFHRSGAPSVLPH
MAP kinase-activated protein kinase 2 (Homo sapiens), sequence (P49137 whole entry, looked up): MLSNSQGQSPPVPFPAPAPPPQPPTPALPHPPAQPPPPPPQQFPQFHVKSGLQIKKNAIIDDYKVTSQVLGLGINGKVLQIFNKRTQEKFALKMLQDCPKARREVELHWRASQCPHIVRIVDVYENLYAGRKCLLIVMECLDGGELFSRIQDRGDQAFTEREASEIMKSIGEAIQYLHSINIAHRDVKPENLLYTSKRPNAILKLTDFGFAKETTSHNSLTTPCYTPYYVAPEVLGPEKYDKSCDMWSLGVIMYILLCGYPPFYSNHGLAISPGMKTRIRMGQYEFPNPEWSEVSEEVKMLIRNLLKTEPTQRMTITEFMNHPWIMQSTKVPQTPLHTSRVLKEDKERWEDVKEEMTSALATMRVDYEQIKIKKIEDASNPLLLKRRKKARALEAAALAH
Serine/threonine-protein kinase Chk2 (Homo sapiens), sequence (O96017 whole entry): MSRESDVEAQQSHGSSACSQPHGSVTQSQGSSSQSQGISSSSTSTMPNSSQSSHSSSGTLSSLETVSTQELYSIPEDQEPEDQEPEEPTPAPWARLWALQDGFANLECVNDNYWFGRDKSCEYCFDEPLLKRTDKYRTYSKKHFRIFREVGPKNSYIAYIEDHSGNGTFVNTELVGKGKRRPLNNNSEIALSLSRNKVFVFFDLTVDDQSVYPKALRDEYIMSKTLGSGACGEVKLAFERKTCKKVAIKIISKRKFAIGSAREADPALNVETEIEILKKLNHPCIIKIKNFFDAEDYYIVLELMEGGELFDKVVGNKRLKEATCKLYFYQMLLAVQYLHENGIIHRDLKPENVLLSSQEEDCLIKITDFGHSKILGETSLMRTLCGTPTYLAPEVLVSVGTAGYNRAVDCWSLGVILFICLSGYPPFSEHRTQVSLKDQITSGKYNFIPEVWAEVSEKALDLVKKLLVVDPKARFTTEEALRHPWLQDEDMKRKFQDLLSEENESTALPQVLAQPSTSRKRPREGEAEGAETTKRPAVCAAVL
Serine/threonine-protein kinase MARK1 (Homo sapiens), sequence (Q9P0L2 whole entry, looked up): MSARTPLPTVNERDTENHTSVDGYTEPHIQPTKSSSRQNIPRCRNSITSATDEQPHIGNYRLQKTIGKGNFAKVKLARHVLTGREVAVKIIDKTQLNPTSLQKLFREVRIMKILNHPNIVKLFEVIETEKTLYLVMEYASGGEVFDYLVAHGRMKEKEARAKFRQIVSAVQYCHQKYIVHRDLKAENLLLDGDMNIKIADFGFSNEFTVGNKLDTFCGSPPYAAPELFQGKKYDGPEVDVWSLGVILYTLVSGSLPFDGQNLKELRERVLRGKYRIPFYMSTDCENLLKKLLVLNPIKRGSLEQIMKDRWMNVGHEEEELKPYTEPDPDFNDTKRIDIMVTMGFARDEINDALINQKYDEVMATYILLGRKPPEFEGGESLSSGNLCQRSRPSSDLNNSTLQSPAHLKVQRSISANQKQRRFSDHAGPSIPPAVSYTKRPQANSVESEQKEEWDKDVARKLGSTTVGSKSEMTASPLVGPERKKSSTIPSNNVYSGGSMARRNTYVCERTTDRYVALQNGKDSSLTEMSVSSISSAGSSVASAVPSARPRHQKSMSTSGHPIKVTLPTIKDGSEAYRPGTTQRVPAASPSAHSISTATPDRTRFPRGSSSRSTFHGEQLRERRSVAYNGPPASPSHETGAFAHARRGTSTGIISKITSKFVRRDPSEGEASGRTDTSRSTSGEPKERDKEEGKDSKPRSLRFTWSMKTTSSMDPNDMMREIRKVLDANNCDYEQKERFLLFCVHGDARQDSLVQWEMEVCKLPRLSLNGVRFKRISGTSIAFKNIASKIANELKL
Calcium/calmodulin-dependent protein kinase type II subunit delta (Homo sapiens), sequence (Q13557 whole entry): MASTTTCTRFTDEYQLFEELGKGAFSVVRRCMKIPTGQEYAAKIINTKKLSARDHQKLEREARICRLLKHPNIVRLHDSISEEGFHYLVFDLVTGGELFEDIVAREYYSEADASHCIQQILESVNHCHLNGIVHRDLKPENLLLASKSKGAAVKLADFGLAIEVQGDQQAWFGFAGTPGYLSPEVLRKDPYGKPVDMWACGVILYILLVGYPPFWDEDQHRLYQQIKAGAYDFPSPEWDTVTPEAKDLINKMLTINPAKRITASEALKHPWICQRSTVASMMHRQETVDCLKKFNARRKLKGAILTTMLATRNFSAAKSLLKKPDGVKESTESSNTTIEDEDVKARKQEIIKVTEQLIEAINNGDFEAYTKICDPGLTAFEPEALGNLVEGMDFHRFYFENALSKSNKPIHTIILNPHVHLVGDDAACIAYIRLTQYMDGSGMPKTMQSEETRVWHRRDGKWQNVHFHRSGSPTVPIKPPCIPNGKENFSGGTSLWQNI

SMILES | inhibition [1] | inhibition [2] | inhibition [3] | inhibition [4] | inhibition [5] | inhibition [6] | inhibition [7] | inhibition [8] | inhibition [9] | inhibition [10] | inhibition [11] | inhibition [12] | inhibition [13] | inhibition [14] | inhibition [15] | inhibition [16] | inhibition [17] | inhibition [18] | inhibition [19] | inhibition [20]
N#Cc1c(NC(=O)c2ccccc2F)sc2c1CCCC2 | -0.29% | -2.56% | 1.91% | 0.87% | 1.11% | -0.69% | -3.66% | -0.83% | -2.63% | -1.42% | -2.35% | -1.75% | 0.7% | -1.29% | -0.76% | -0.73% | -1.26% | 1.09% | 2.84% | -2.32%
CN1CCN(C(=O)c2ccc(NC(=O)Nc3ccc(N(C)c4ccnc(Nc5ccc(CS(C)(=O)=O)cc5)n4)cc3)cc2)CC1 | 3.13% | 1.38% | 3.39% | 1.22% | 1.48% | 1.47% | 2.64% | 5.54% | 39.4% | 2.86% | 2.64% | -0.43% | 0.81% | 0.81% | 1.86% | 2.24% | 3.23% | 1.73% | 15.2% | 2.96%
COc1cc2ncn(-c3cc(OCc4ccccc4S(C)(=O)=O)c(C#N)s3)c2cc1OC | 29.9% | 18.3% | 62.8% | 1.21% | 1.69% | 5.49% | 23.3% | 10% | 43% | 3.5% | 6.48% | 1.77% | 0.47% | 1.6% | 1.54% | 3.38% | 4.59% | 36.9% | 80% | 49.6%
CCOc1nccc2c1nc(-c1nonc1N)n2CC | 2.47% | 1.48% | 3.36% | -4.15% | -3.33% | 4.09% | 5.94% | 2.06% | 3.78% | 3.66% | 3.18% | 0.43% | 1.18% | 2.38% | 2.83% | 3.14% | 2.96% | 2.58% | 9.64% | 1.53%
COc1cc2ncnc(Nc3ccc(C)c(O)c3)c2cc1OC | 2.74% | 2.6% | 3.68% | -1.73% | -3.77% | 4.63% | 4% | 5.03% | 25.5% | 6.4% | 6.25% | 2.8% | 0.34% | 3.52% | 3.42% | 5.93% | 7.13% | 4.14% | 7.86% | 4.06%
COC(=O)c1ccc2c(c1)C(=Cc1cc(Br)c(O)c(Br)c1)C(=O)N2 | 5.83% | 3.29% | 9.61% | -0.49% | 4.64% | 9.68% | 14.6% | 8.72% | 20.6% | 9.92% | -8.17% | 1.31% | 0.79% | 4.54% | 7.08% | 8.04% | 10.5% | 1.62% | 5.65% | -2.9%
NS(=O)(=O)c1ccc(NC=C2C(=O)Nc3ccc4ncsc4c32)cc1 | 13.7% | 7.83% | 30.6% | 0.83% | 6.33% | 14.5% | 48% | 7.15% | 33.2% | 4.96% | 24.9% | 0.84% | 7.25% | 2.28% | 4.38% | 5.09% | 5.58% | 30.8% | 67.3% | 17.8%
Cc1ccc2c(c1)/C(=N/Nc1ccc(S(N)(=O)=O)cc1)C(=O)N2 | 2.25% | 1.2% | 3.28% | 1.05% | 2.05% | 0.25% | 3.5% | 0.04% | 0.67% | 0.46% | 1.29% | 6.62% | -0.15% | -0.81% | -0.37% | 2.9% | 1.35% | 0.5% | 3.86% | -0.22%
COc1ccc(-c2nn3ncccc3c2-c2ccnc(Nc3cccc(C(F)(F)F)c3)n2)cc1 | -0.66% | 1.66% | 0.95% | 1.07% | -0.19% | 1.85% | -3.09% | 2.01% | 1.61% | 4.24% | 2.26% | -0.87% | -1.41% | 1.58% | 0.39% | 7.94% | 23.9% | 1.45% | 3.55% | 0.72%
C[C@@H](Oc1cc(-n2cnc3ccc(OCC4CCN(C)CC4)cc32)sc1C(N)=O)c1ccccc1C(F)(F)F | 14.2% | 6.59% | 49.9% | -0.36% | 1.74% | -1.68% | 0.33% | -2% | -1.44% | -1.34% | 3.7% | -1.44% | 0.02% | -1.73% | -1.24% | -0.96% | -1.6% | 8.37% | 50.7% | 6.29%

— ChEMBL document CHEMBL1961873, “Compounds: GSK PKIS; Assays: Nanosyn kinase panel” (2012)
